From PubChem BioAssay (EPA / NIEHS)
Calls of active or inactive are those of the source. The calls were made as follows: active = hit-call score of the fitted dose curve at least 0.9, where 1 is the maximum; inactive = score below 0.9.

What was measured:
Conditions in all cases: mRNA level, 48 h; actives raise or lower the signal
[1] = read-out: Phosphatase and tensin (PTEN), PTEN (gene 5728); assay: LTEA_HepaRG_PTEN: Life Technologies and Expression Analysis (LTEA) Assay for Phosphatase and tensin (PTEN) using HepaRG (AID 2283523)
Outline: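 Expression of PTEN is quantified in the human liver line HepaRG following two days of dosing (top concentration 100 uM, half-log dilutions, 0.5% DMSO). Values derive from bidirectional curve fitting relative to DMSO controls.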

[2] = read-out: solute carrier (SLC22A1), SLC22A1 (gene 6580); assay: LTEA_HepaRG_SLC22A1: Life Technologies and Expression Analysis (LTEA) Assay for solute carrier (SLC22A1) using HepaRG (AID 2283524);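 as to AC50: differentiated human HepaRG liver cells in serum-free induction medium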
Outline: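 Transcript induction or suppression of SLC22A1 in human HepaRG cultures is scored after 48 h chemical treatment, with DMSO (0.5%) as baseline for bidirectional fitting. Concentrations span eight half-log points topping at 100 uM.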

[3] = read-out: Pyruvate Dehydrogenase Kinase 4 (PDK4), PDK4 (gene 5166); assay: LTEA_HepaRG_PDK4: Life Technologies and Expression Analysis (LTEA) Assay for Pyruvate Dehydrogenase Kinase 4 (PDK4) using HepaRG (AID 2283525)
Outline: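 Eight-point, half-log concentration series (max 100 uM, 0.5% DMSO) applied to differentiated HepaRG cells for 48 h in duplicate. Endpoint: PDK4 mRNA induction or repression by qRT-PCR against DMSO baseline.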

[4] = read-out: NAD(P)H dehydrogenase [quinone] 1 (NQO1), NQO1 (gene 1728); assay: LTEA_HepaRG_NQO1: Life Technologies and Expression Analysis (LTEA) Assay for NAD(P)H dehydrogenase [quinone] 1 (NQO1) using HepaRG (AID 2283526)
Outline: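 qRT-PCR read-out (Fluidigm TaqMan), normalized to three housekeeping genes, after 48 h chemical exposure of HepaRG cells. Concentrations: eight points, top 100 uM, half-log steps, 0.5% DMSO vehicle. Gain or loss of signal fitted relative to DMSO.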

[5] = read-out: Nuclear factor erythroid 2-related factor 2 (Homo sapiens) (UniProt Q16236); assay: LTEA_HepaRG_NFE2L2: Life Technologies and Expression Analysis (LTEA) Assay for Nuclear factor erythroid 2-related factor 2 (NFE2L2) Transcription Factor using HepaRG (AID 2283527);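 as to outcome: TaqMan qRT-PCR transcript level normalised to ACTB GAPDH and POLR2A housekeeping genes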
Outline: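 Human liver HepaRG line treated in duplicate for 48 h with an eight-point series topping at 100 uM. Gene expression of NFE2L2 by qRT-PCR, bidirectionally fitted against the vehicle control.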

[6] = read-out: succinate dehydrogenase complex iron sulfur subunit B (SDHB), SDHB (gene 6390); assay: LTEA_HepaRG_SDHB: Life Technologies and Expression Analysis (LTEA) Assay for succinate dehydrogenase complex iron sulfur subunit B (SDHB) using HepaRG (AID 2283528)
Outline: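 A human HepaRG culture in serum-free induction medium received test chemicals for 48 h over an eight-point range capped at 100 uM. SDHB expression change was quantified by qRT-PCR.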

[7] = read-out: Signal transducer and activator of transcription 3 (Homo sapiens) (UniProt P40763); assay: LTEA_HepaRG_STAT3: Life Technologies and Expression Analysis (LTEA) Assay for Signal transducer and activator of transcription (STAT3) using HepaRG (AID 2283529)
Outline: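 In this transcriptional endpoint, HepaRG cultures receive test chemicals at up to 100 uM for 48 h, tested in duplicate. STAT3 mRNA is normalized to ACTB, GAPDH and POLR2A.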

[8] = read-out: solute carrier (SLCO1B1), SLCO1B1 (gene 10599); assay: LTEA_HepaRG_SLCO1B1: Life Technologies and Expression Analysis (LTEA) Assay for solute carrier (SLCO1B1) using HepaRG (AID 2283530)
Outline: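 SLCO1B1 transcript levels were quantified by TaqMan qRT-PCR using three housekeeping genes for normalization. This followed 48 h chemical exposure (100 uM top, half-log, 8 points, 0.5% DMSO) of HepaRG liver cells, with gain or loss fitted relative to DMSO.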

[9] = read-out: sulfotransferase 2A1 (SULT2A1), SULT2A1 (gene 6822); assay: LTEA_HepaRG_SULT2A1: Life Technologies and Expression Analysis (LTEA) Assay for sulfotransferase 2A1 (SULT2A1) using HepaRG (AID 2283531)
Outline: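 Expression change of SULT2A1, by qRT-PCR with three housekeeping-gene normalization, was scored bidirectionally versus DMSO. Cells: differentiated HepaRG, dosed in duplicate for 48 h across 8 points, highest 100 µM, half-log dilution, 0.5% DMSO.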

[10] = read-out: Transforming Growth Factor (TGFA), TGFA (gene 7039); assay: LTEA_HepaRG_TGFA: Life Technologies and Expression Analysis (LTEA) Assay for Transforming Growth Factor (TGFA) using HepaRG (AID 2283532)
Outline: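 Gene expression of TGFA was quantified by qRT-PCR after human HepaRG cells were treated for 48 h with test chemicals (eight concentrations, highest 100 uM, 0.5% DMSO). Activity in either direction was fitted relative to DMSO.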

[11] = read-out: Transforming Growth Factor (TGFB1), TGFB1 (gene 7040); assay: LTEA_HepaRG_TGFB1: Life Technologies and Expression Analysis (LTEA) Assay for Transforming Growth Factor (TGFB1) Transporter using HepaRG (AID 2283533)
Outline: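 TGFB1 transcript measured by qRT-PCR with normalisation to three housekeeping genes (ACTB, GAPDH, POLR2A); human HepaRG line treated in duplicate for 48 hr with an 8-point series topping at 100 uM, 0.5% DMSO vehicle, bidirectionally fitted.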

[12] = read-out: TIMP1, TIMP1 (gene 7076); assay: LTEA_HepaRG_TIMP1: Life Technologies and Expression Analysis (LTEA) Assay for TIMP1 using HepaRG (AID 2283534)
Outline: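 Bidirectional change in TIMP1 transcript versus 0.5% DMSO, measured by TaqMan qRT-PCR with three housekeeping genes for normalization. HepaRG human liver cells dosed 48 h in duplicate, top concentration 100 uM with half-log dilutions.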

[13] = read-out: Tumor necrosis factor receptor 1 (TNFRSF1A), TNFRSF1A (gene 7132); assay: LTEA_HepaRG_TNFRSF1A: Life Technologies and Expression Analysis (LTEA) Assay for Tumor necrosis factor receptor 1 (TNFRSF1A) using HepaRG (AID 2283535)
Outline: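 mRNA measured by qRT-PCR (TaqMan, Fluidigm arrays) against ACTB/GAPDH/POLR2A housekeepers after 48 h chemical exposure of HepaRG cells. Top concentration 100 uM, half-log 8-point series, duplicates; vehicle 0.5% DMSO, both fit directions.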

[14] = read-out: Thyroid Hormone Responsive (THRSP), THRSP (gene 7069); assay: LTEA_HepaRG_THRSP: Life Technologies and Expression Analysis (LTEA) Assay for Thyroid Hormone Responsive (THRSP) using HepaRG (AID 2283536)
Outline: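 Cell model: human HepaRG, approx. 100,000 cells/well, 0.5% DMSO vehicle. Exposure lasts 48 h; phenobarbital 1 mM serves as induction positive control. Gene expression is measured by qRT-PCR against three endogenous control genes.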

[15] = read-out: UDP glucuronosyltransferase (UGT1A6), UGT1A6 (gene 54578); assay: LTEA_HepaRG_UGT1A6: Life Technologies and Expression Analysis (LTEA) Assay for UDP glucuronosyltransferase (UGT1A6) using HepaRG (AID 2283539)
Outline: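 Expression was quantified by TaqMan qRT-PCR on Fluidigm arrays with ACTB/GAPDH/POLR2A normalization and bidirectional fitting against 0.5% DMSO. HepaRG cells (~100,000/well) were treated in duplicate for 48 h at eight half-log concentrations up to 100 uM in serum-free induction medium.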

[16] = read-out: X-box binding protein 1 (XBP1), XBP1 (gene 7494); assay: LTEA_HepaRG_XBP1: Life Technologies and Expression Analysis (LTEA) Assay for X-box binding protein 1 (XBP1) using HepaRG (AID 2283540)
Outline: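 XBP1 transcript by qRT-PCR (housekeeping-normalized: ACTB, GAPDH, POLR2A) after 48 h chemical treatment of HepaRG cells, 8-point half-log series topping at 100 uM, vehicle 0.5% DMSO. Gain and loss of signal fitted relative to DMSO.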

[17] = read-out: Protein phosphatase 2A (PPP2R4), PTPA (gene 5524); assay: LTEA_HepaRG_PPP2R4: Life Technologies and Expression Analysis (LTEA) Assay for Protein phosphatase 2A (PPP2R4) using HepaRG (AID 2283522)
Outline: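 HepaRG, 48 h exposure, 8-pt half-log series from 100 uM, 0.5% DMSO vehicle, duplicates. Readout: PPP2R4 mRNA, Fluidigm qRT-PCR, housekeeping-normalized. Bidirectional curve fit vs DMSO baseline.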

[18] = read-out: UDP glucuronosyltransferase (UGT1A1), UGT1A1 (gene 54658); assay: LTEA_HepaRG_UGT1A1: Life Technologies and Expression Analysis (LTEA) Assay for UDP glucuronosyltransferase (UGT1A1) using HepaRG (AID 2283538)
Outline: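 HepaRG, 48 h chemical exposure (top 100 uM, half-log 8-pt, 0.5% DMSO vehicle), duplicate wells; qRT-PCR (TaqMan, Fluidigm array) for UGT1A1 mRNA, housekeeping-normalized; bidirectional curve fit vs DMSO baseline.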

[19] = read-out: Cellular tumor antigen p53 (Homo sapiens) (UniProt P04637); assay: LTEA_HepaRG_TP53: Life Technologies and Expression Analysis (LTEA) Assay for Tumor Protein P53 (TP53) using HepaRG (AID 2283537)
Outline: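 Gain or loss of TP53 mRNA signal is scored relative to 0.5% DMSO after 48 h chemical treatment of HepaRG liver cells, tested in duplicate at eight half-log concentrations up to 100 uM.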

[20] = read-out: Nuclear factor NF-kappa-B p105 subunit (Homo sapiens) (UniProt P19838); assay: LTEA_HepaRG_NFKB1: Life Technologies and Expression Analysis (LTEA) Assay for Nuclear Factor Kappa B Subunit 1 (NFKB1) using HepaRG (AID 2283521);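 also: differentiated human HepaRG liver cells in serum-free induction medium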
Outline: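 Human HepaRG cells receive eight half-log concentrations, highest 100 uM, for 48 h. NFKB1 expression is then quantified by qRT-PCR and analysed for up- or down-regulation relative to 0.5% DMSO vehicle.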

Cellular tumor antigen p53 (Homo sapiens), sequence (P04637 whole entry, looked up): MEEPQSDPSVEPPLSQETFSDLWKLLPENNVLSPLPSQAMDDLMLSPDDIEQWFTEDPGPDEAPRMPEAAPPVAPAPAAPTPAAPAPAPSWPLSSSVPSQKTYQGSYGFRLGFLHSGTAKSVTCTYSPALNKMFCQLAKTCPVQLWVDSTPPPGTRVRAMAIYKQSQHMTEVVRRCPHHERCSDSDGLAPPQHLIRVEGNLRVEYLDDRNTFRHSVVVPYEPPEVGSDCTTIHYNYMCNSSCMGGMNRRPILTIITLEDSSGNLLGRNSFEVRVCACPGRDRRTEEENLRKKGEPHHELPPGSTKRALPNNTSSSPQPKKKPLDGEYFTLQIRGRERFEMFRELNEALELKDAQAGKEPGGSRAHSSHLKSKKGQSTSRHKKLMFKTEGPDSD
Nuclear factor erythroid 2-related factor 2 (Homo sapiens), sequence (Q16236 whole entry, looked up): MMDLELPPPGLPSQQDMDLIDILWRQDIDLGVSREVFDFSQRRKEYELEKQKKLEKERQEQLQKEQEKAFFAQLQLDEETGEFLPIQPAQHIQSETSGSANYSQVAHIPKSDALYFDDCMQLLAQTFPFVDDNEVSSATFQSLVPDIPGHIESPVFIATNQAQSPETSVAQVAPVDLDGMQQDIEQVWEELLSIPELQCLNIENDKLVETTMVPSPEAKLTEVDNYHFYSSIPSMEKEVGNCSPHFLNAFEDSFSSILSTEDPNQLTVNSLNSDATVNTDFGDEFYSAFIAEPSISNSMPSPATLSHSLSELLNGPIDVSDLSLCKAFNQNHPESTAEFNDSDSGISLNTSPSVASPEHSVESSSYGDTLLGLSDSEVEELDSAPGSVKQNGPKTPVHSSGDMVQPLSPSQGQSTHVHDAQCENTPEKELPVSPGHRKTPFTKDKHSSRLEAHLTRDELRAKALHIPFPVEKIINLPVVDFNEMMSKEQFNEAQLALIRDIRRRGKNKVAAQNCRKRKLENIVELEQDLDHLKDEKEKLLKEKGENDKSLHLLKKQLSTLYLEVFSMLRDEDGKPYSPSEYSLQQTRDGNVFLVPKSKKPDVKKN
Signal transducer and activator of transcription 3 (Homo sapiens), sequence (P40763 whole entry, looked up): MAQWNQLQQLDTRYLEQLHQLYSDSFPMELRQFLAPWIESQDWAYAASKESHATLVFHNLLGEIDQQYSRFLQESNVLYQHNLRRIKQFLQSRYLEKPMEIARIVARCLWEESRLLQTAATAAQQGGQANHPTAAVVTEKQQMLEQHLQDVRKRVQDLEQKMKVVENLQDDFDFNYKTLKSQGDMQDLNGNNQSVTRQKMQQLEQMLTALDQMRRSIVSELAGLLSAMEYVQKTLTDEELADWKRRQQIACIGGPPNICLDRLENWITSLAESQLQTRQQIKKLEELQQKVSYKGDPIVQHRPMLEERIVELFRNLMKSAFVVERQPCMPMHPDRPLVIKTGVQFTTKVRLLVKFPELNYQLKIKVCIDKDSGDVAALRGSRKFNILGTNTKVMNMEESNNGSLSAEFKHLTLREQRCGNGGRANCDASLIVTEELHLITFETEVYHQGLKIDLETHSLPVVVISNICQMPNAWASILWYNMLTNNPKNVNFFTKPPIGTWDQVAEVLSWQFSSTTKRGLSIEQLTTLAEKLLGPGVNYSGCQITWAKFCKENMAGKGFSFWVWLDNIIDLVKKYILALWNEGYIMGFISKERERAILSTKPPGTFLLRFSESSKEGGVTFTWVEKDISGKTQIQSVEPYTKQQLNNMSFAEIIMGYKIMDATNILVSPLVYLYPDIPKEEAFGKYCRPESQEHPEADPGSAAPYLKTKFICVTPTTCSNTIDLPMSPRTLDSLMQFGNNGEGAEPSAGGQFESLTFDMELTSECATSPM
Nuclear factor NF-kappa-B p105 subunit (Homo sapiens), sequence (P19838 whole entry, looked up): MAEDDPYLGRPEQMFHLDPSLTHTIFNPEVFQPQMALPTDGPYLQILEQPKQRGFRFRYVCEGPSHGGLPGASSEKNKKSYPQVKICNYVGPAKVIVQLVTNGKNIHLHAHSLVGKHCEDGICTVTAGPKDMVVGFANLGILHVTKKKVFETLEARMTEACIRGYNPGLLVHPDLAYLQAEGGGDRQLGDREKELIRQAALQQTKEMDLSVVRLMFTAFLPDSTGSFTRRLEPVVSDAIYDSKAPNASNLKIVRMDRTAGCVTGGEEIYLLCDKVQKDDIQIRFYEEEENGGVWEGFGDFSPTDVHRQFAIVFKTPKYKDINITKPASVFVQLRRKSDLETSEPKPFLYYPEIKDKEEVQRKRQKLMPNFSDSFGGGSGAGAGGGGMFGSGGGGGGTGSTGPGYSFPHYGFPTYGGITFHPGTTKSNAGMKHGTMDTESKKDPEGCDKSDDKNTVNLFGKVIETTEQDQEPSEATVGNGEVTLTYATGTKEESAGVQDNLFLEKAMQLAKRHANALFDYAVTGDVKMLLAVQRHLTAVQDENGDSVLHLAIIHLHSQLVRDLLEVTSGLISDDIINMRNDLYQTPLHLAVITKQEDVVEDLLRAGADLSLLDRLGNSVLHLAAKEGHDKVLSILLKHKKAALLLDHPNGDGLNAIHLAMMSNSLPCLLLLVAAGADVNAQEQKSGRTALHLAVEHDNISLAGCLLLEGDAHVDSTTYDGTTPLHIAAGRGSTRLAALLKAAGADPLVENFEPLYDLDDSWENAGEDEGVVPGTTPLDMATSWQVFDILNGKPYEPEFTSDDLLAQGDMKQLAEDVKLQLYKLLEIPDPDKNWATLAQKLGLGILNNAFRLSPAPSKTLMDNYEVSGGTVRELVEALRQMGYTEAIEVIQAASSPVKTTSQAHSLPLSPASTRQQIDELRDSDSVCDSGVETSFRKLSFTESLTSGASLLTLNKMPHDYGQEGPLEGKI

SMILES: CC(=O)O
- outcome [1]: inactive
- outcome [2]: inactive
- outcome [3]: inactive
- outcome [4]: inactive
- outcome [5]: inactive
- outcome [6]: inactive
- outcome [7]: inactive
- outcome [8]: inactive
- outcome [9]: inactive
- outcome [10]: inactive
- outcome [11]: inactive
- outcome [12]: inactive
- outcome [13]: inactive
- outcome [14]: inactive
- outcome [15]: inactive
- outcome [16]: inactive

SMILES: Cc1cn([C@H]2C=C[C@@H](CO)O2)c(=O)[nH]c1=O
- outcome [17]: inactive
- outcome [1]: inactive
- outcome [2]: inactive
- outcome [3]: inactive
- outcome [4]: inactive
- outcome [5]: inactive
- outcome [6]: inactive
- outcome [7]: inactive
- outcome [8]: inactive
- outcome [10]: inactive
- outcome [11]: inactive
- outcome [12]: inactive
- outcome [14]: inactive
- outcome [15]: inactive
- outcome [16]: inactive

SMILES: O=C(NS(=O)(=O)/C=C/c1cccs1)c1ccc(F)cc1Br
- outcome [17]: inactive
- outcome [1]: inactive
- outcome [2]: inactive
- outcome [3]: inactive
- outcome [4]: inactive
- outcome [5]: inactive
- outcome [6]: inactive
- outcome [7]: inactive
- outcome [8]: inactive
- outcome [9]: inactive
- outcome [10]: inactive
- outcome [11]: inactive
- outcome [12]: inactive
- outcome [13]: inactive
- outcome [14]: inactive
- AC50 [18]: 14 µM (active)
- outcome [15]: inactive

SMILES: O=C1O[C@H]([C@H](O)CO)C(O)=C1O
- outcome [1]: inactive
- outcome [2]: inactive
- outcome [4]: inactive
- outcome [5]: inactive
- outcome [6]: inactive
- outcome [7]: inactive
- outcome [9]: inactive
- outcome [10]: inactive
- outcome [11]: inactive
- outcome [12]: inactive
- outcome [13]: inactive
- outcome [14]: inactive
- outcome [19]: inactive
- outcome [18]: inactive
- outcome [15]: inactive
- outcome [16]: inactive

SMILES: CCc1nc(N)nc(N)c1-c1ccc(Cl)cc1
- outcome [1]: inactive
- AC50 [2]: 21.1 µM (active)
- AC50 [3]: 50 µM (active)
- outcome [4]: inactive
- outcome [5]: inactive
- outcome [6]: inactive
- outcome [7]: inactive
- outcome [8]: inactive
- AC50 [9]: 1.33 µM (active)
- outcome [10]: inactive
- outcome [11]: inactive
- outcome [12]: inactive
- outcome [13]: inactive
- AC50 [14]: 76.3 µM (active)
- outcome [19]: inactive
- outcome [18]: inactive
- outcome [15]: inactive

SMILES: COc1ccc(OC(F)(F)F)cc1CN[C@H]1CCCN[C@H]1c1ccccc1
- outcome [20]: inactive
- AC50 [2]: 50 µM (active)
- outcome [3]: inactive
- outcome [4]: inactive
- AC50 [5]: 14.7 µM (active)
- outcome [6]: inactive
- AC50 [7]: 73.4 µM (active)
- outcome [8]: inactive
- outcome [10]: inactive
- outcome [11]: inactive
- outcome [12]: inactive
- AC50 [13]: 93.1 µM (active)
- outcome [14]: inactive
- AC50 [19]: 77.7 µM (active)
- AC50 [18]: 83.8 µM (active)
- AC50 [15]: 89.9 µM (active)

SMILES: CN(C)C(=O)NC1(c2ccccc2)CCN(CC[C@@]2(c3ccc(F)c(F)c3)CN(C(=O)c3ccccc3)CCO2)CC1
- outcome [1]: inactive
- AC50 [2]: 9.33 µM (active)
- AC50 [3]: 21.1 µM (active)
- outcome [4]: inactive
- outcome [5]: inactive
- outcome [6]: inactive
- outcome [7]: inactive
- outcome [8]: inactive
- AC50 [9]: 25.3 µM (active)
- outcome [10]: inactive
- outcome [11]: inactive
- outcome [12]: inactive
- outcome [13]: inactive
- AC50 [14]: 29.7 µM (active)
- outcome [19]: inactive
- outcome [15]: inactive

SMILES: O=C1c2c(O)cccc2Cc2cccc(O)c21
- outcome [1]: inactive
- outcome [3]: inactive
- outcome [4]: inactive
- outcome [5]: inactive
- outcome [6]: inactive
- outcome [7]: inactive
- outcome [8]: inactive
- outcome [9]: inactive
- outcome [10]: inactive
- outcome [12]: inactive
- outcome [13]: inactive
- outcome [14]: inactive
- outcome [19]: inactive
- outcome [15]: inactive
- outcome [16]: inactive
